Shown are actives, neighbours in structure and some others; about 7.3% of the full set was active somewhere.
SMN2 splice up: SMN2 splice variant enhancement | HEK293 SMN2-luciferase splicing reporter, luminescence, 30-36 h | Potency, µM (top dose mostly 46.1 µM), for inactives: at the highest dose activity change, positive = activation, most hits filed as activators | hit rate 2.8% among 210,000; note: % of control where 0% means no effect; nearly all actives have a fitted effect of over 55% in size
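qHTS luciferase splicing reporter: luminescence rises when SMN2 exon 7 is included in transfected HEK293 cells. Compound exposure lasted 30-36 h at 37C, with 4.5 mM final sodium butyrate as control, followed by a ONE-Glo read.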
Rab9 prom act: Rab9 promoter activation | Huh7 Rab9 promoter-luciferase reporter, luminescence, 24 h | Potency, µM (titrated, usually from 9.22 µM), inactives show at the top dose activation, negative = inhibition, usual class: activators | hit rate 2.8% among 320,000; note: % of control where 0% means no effect; nearly all actives have a fitted effect of over 60% in size
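Luminescence from Amplite-detected luciferase (10 minutes, ambient) reports Rab9 promoter activation. Before that, stable Rab9-luciferase Huh7 cells (1500/well, reduced-serum OP-MEM I plus 10% FBS) were exposed to compound for 24 hours at 37C.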
NPC1 promoter act: activates the NPC1 promoter. hit rate 2.4% among 320,000. Potency, µM (series often up to 9.22 µM), without a hit: at the highest dose activation, usual class: activators. Huh7 NPC1 promoter luciferase reporter, 24 h; note: % of control where 0% means no effect; nearly all actives have a fitted effect of over 60% in size
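Huh7 reporter cells (NPC1 promoter driving luciferase) are dosed with compound for 24 h at 37 °C, 5% CO2; luciferase detection reagent is then added and luminescence measured after 10 min at ambient temperature.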
Luc counter: counter-screen: inhibitors of Kinase-Glo firefly luciferase; Kinase-Glo luciferase, ATP luminescence, 8 min; Potency, µM (series often up to 38.3 µM), without a hit: at the top dose activity change, negative = inhibition, hits mostly inhibitors; Q27757; AID 1379; hit rate 0.28% among 200,000; note: % is set by controls: 0 for no effect and ±100 for the full control effect; nearly all actives have a fitted effect of over 60% in size
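Compound is pinned into ATP-containing buffer (10 uM ATP, imidazole pH 7.2, 7 mM MgCl2). Kinase-Glo luciferase reagent is then added. Light output is recorded following an 8-min room-temperature incubation.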
FLuc counter: firefly luciferase modulation, counter-screen for miR-21 project; P08659; purified FLuc, Km substrates, luminescence inhibition; Potency, µM (series often up to 57.5 µM), for inactives: top-dose activity change, negative = inhibition, most hits filed as inhibitors; hit rate 6.9% among 360,000; AID 588342;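 note: plate controls were vehicle for no effect and reference inhibitor for full effect; nearly all actives have a fitted effect of over 55% in size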
Target sequence (P08659 whole entry, looked up): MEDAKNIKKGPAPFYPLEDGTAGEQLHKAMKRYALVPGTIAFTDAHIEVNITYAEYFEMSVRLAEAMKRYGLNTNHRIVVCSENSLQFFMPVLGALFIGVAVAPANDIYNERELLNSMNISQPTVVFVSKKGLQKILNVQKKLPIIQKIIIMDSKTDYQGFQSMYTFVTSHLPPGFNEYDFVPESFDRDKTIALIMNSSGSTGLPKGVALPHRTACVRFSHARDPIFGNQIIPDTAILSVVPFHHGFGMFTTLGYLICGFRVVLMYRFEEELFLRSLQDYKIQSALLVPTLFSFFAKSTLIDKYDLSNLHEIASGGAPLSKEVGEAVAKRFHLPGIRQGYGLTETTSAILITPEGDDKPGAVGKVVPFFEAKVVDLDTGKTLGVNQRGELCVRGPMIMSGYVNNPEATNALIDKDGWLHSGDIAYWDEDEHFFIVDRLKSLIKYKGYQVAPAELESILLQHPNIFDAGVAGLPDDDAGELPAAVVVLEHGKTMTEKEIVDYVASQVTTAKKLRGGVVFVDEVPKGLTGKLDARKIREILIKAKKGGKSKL
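Biochemical qHTS of compounds, final roughly 60 µM downward over six points, against 10 nM purified firefly luciferase using Km concentrations of substrates (10 uM D-luciferin, 10 uM ATP) in Tris acetate pH 7.5 buffer; luminescence output.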
Numbers without * were called inactive; ? = inconclusive; . = no result shown; [ ] = remark or other dose. Calls come from the whole dose curve; as a rule, active = well fitted curve in the direction sought with a large enough effect; inconclusive = small, poorly fitted or top-dose-only effect, or another doubt; inactive = no such curve, though single readings can be large; an effect the other way counts as inactive or inconclusive. Potency is the fitted concentration of half-maximal effect.

SMILES	SMN2 splice up	Rab9 prom act	NPC1 promoter act	Luc counter	FLuc counter
Cc1ccc2cc(/C=N/Nc3nc4ccccc4[nH]3)c(Cl)nc2c1	5µM*	0.63µM*	2.8µM*	6.3µM*	0.085µM*
N/C(=N\OC(=O)c1ccc2c(c1)OCO2)c1ccc(Cl)cc1	?	?	2.8µM*	?	0.85µM*
Cc1c(C(=O)N2CCCCCC2)c(S(=O)(=O)NCc2ccccc2)c(C)n1C	.	.	.	.	-2%
O=[N+]([O-])c1cc(/C=N/N2CCN(C3c4ccccc4-c4ccccc43)CC2)ccc1Cl	-13%	0%	1%	2%	1%
Cc1ccc(-c2noc(-c3ccoc3C)n2)cc1	?	-6%	?	-19%	3µM*
Cc1ccc(C)n1-c1ccc(N2CCOCC2)nc1	14µM*	-14%	4%	0%	3%
O=C(NC(=S)Nc1ccccc1O)c1ccccc1Cl	13µM*	3.2µM*	?	2%	24µM*
Cc1ccccc1CNC(=O)c1ccc(Cn2c(SCc3ccccc3)nc3cccnc32)cc1	.	.	.	.	2.7µM*
Clc1cccc(N/N=C/c2ccncc2)c1	?	?	26%	-4%	17µM*
CCOC(=O)c1ccccc1NC(=O)CSc1nc(=O)[nH]c2c1CCC2	.	.	.	.	-14%
COc1ccccc1C(=O)C1CCCN(C(=O)c2cn3cc(Cl)ccc3n2)C1 (stereo unspecified)	.	-3%	-4%	-3%	13µM*
O=C(O)CSc1cc(C(=O)c2ccccc2O)cn2c(=O)c3c(-c4ccccc4)csc3nc12	-2%	1%	-4%	-1%	15µM*
Cc1ccccc1-c1nnc(CN2CCN(c3cccc(C)c3C)CC2)o1	9%	.	.	.	-12%
O=C(COc1ccc2ccc(=O)oc2c1)Nc1nccs1	.	2.8µM*	2.2µM*	.	15µM*
COc1ccc(/C=C2\SC(=S)N(CCC(=O)NC3C=CS(=O)(=O)C3)C2=O)cc1 (stereo unspecified)	.	-8%	2%	.	5.4µM*
Cc1ccc2nc(-c3ccc(NC(=O)CN4C(=O)c5ccccc5C4=O)cc3)sc2c1	2.8µM*	4µM*	?	-2%	2.7µM*
Cc1ccc(C(=O)Nc2nc(C)c(C)s2)o1	14µM*	3.2µM*	?	?	6.7µM*
Cc1ccc(NC(=O)Cn2c(=O)ccc3cc(S(=O)(=O)N4CCC(C)CC4)ccc32)c(C)c1	.	.	.	.	-7%
NS(=O)(=O)c1ccc(NC(=O)Nc2cccc(Cl)c2)cc1	.	-3%	9%	1%	?
O=C(c1cc(COc2ccc(F)cc2F)on1)N1CCSCC1	.	2.5µM*	?	1%	15µM*
NS(=O)(=O)c1ccc(CCNC(=O)COC(=O)CCc2ccccc2)cc1	5%	0%	-5%	2%	4%
CC(=O)COC(=O)c1cc(-c2ccc(C)cc2)nc2ccccc12	.	24%	16%	1%	17µM*
Cc1ccc(N2CCN(C(=O)c3cnn(-c4ccc(C)c(C)c4)c3C3CCNCC3)CC2)c(C)c1	.	.	.	.	0%
COc1ccc(OC)c(CCNC(=O)c2ccc3[nH]c(C)c(C)c3c2)c1	.	.	.	.	-1%
O=C(Nc1ccc(O)cc1)c1ccc2c(c1)C(=O)N(Cc1ccccc1)C2=O	.	-1%	-9%	.	2%
SMILES	SMN2 splice up	Rab9 prom act	NPC1 promoter act	Luc counter	FLuc counter
Cc1ccc(NCc2nc3ccccc3n2C)c(C)c1	.	0.71µM*	0.63µM*	.	0.34µM*
CCc1ccc(C(=O)NNC(=O)c2ccc3c(=O)n4c(nc3c2)CCC4)cc1	.	-1%	-2%	.	-19%
Cc1ccsc1/C=N/Nc1nc2ccccc2s1	1µM*	1.8µM*	3.5µM*	?	1.7µM*
CC(C)CN(C(=O)c1ccc(=O)n(C)n1)c1nc2ccccc2s1	20µM*	26%	22%	-2%	-17%
c1coc(-c2nnc(-c3ccco3)nn2)c1	.	?	?	.	17µM*
CN(C)c1ccc(/C=N\Nc2ccccn2)cc1	.	0.63µM*	0.89µM*	.	0.95µM*
COc1ccc(C(=O)Nc2ccccc2C(=O)NCCN2CCOCC2)cc1	-14%	-3%	-1%	-6%	?
COc1ccc(S(=O)(=O)N(C)CC(=O)O)cc1C	.	.	.	0%	.
CCOC(=O)c1c(C)oc2ncnc(Nc3ccc(F)cc3Cl)c12	.	.	.	.	-4%
Cc1nn(-c2ccccc2)c(N)c1C(O)(C(F)(F)F)C(F)(F)F	18%	-12%	-5%	5%	-4%
